Compound activity: PubChem, National Center for Advancing Translational Sciences (NCATS)
In the library only some 12% were active in any assay of this set; here they are far more common.
SARS PLpro yeast = blocks SARS-CoV papain-like protease in a yeast assay; S. cerevisiae expressing SARS-CoV PLpro, growth rescue; 330,000 tested, 0.19% active; AID 485353; Potency, µM (doses to about 32.9 µM), for inactives: top-dose activity, positive = growth rescue, hits mostly activators; calls by dose curve; also: 0% is about no effect; nearly all actives have a fitted effect of over 55% in size
Pf growth 96h = P. falciparum growth inhibition at 96 hours; P. falciparum luciferase reporter growth, 96 h; Potency, µM (series often up to 28.7 µM), for the others: top-dose activity change, negative = inhibition, most hits filed as inhibitors; 320,000 tested, 6.9% active; AID 504834; also: % is scaled to controls: 0 for no effect and ±100 for the full control effect
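Parasite growth measured via integrated firefly luciferase reporter in P. falciparum. Infected erythrocytes at 2% hematocrit, 0.05% parasitemia final were treated 96 hours at 37 C under 5% CO2, and luminescence was read.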
AmpC detergent = AmpC beta-lactamase inhibition with detergent present. 370,000 tested, 0.041% active. Potency, µM (doses to about 114 µM), for inactives: at the top dose activity change, negative = inhibition, most hits filed as inhibitors. AmpC hydrolysis of nitrocefin, absorbance 480 nm, 0.01% Triton. AID 485294. P00811;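 also: 0% = no-compound wells and -100% = no-enzyme wells; nearly all actives have a fitted effect of over 25% in size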
Target sequence (P00811 whole entry, looked up): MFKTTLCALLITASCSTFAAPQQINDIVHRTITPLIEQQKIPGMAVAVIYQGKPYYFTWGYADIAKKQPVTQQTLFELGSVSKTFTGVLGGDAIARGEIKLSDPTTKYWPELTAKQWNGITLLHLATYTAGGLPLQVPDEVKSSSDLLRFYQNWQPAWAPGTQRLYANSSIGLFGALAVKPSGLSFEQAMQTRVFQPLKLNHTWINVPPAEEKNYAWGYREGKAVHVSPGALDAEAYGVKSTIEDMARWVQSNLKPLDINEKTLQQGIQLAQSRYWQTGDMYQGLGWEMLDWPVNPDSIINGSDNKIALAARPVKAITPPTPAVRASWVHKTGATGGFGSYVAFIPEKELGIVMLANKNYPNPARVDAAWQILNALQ
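20 mM phosphate pH 7.0 + 0.01% (detergent screen) or 0.0001% Triton X-100; 5.3 nM AmpC reagent; cpd preinc 15 min RT; nitrocefin (800 uM stock) to start; A480 q20 s × 4 min; Activity was normalised to no-enzyme and no-compound control wells.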
AmpC no deterg = inhibitors of E. coli AmpC beta-lactamase without detergent; P00811; Potency, µM (highest dose often 57.1 µM), inactives show at the highest dose activity change, negative = inhibition, actives largely listed as inhibitors; AmpC nitrocefin hydrolysis, absorbance 480 nm, 0.0001% Triton; 330,000 tested, 0.52% active;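 also: plate controls were no compound for no effect and no enzyme for full effect; nearly all actives have a fitted effect of over 20% in size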
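AmpC (5.3 nM in the dispensed reagent) in 20 mM phosphate pH 7.0 with 0.01% (detergent screen) or 0.0001% Triton X-100 was preincubated with compounds for 15 min at room temperature. Nitrocefin was then added from an 800 uM solution, and hydrolysis was followed at 480 nm.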
Sm TGR block = inhibitors of Schistosoma mansoni thioredoxin glutathione reductase; Q962Y6; purified TGR, DTNB reduction, TNB absorbance 405 nm; Potency, µM (titrated, usually from 114 µM), for the others: at the highest dose activity change, negative = inhibition, actives largely listed as inhibitors; 360,000 tested, 3% active; AID 485364; also: % is scaled to controls: 0 for no effect and ±100 for the full control effect; nearly all actives have a fitted effect of over 60% in size
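Kinetic colorimetric format: TGR-catalysed, NADPH-driven DTNB reduction monitored via TNB absorbance. Enzyme dispensed at 20 nM; compound exposure 15 min at room temperature before reaction start.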
Pf growth 48h = P. falciparum growth inhibition at 48 hours (one generation). Potency, µM (top dose mostly 28.7 µM), for inactives: top-dose activity change, negative = inhibition, usual class: inhibitors. 310,000 tested, 5.9% active. AID 504832. P. falciparum luciferase growth in erythrocytes, 48 h; also: % is scaled to controls: 0 for no effect and ±100 for the full control effect
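Luciferase-expressing parasites in RBCs, 2% Hct / 0.1% parasitemia final; RPMI 1640 + 0.5% Albumax; 37 C, 5% CO2, one generation; luminescence read-out, lower signal = inhibition.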
* marks the source's active call; other numbers are inactive results; i = inactive; ? = inconclusive; nt = not tested or not shown; [ ] = dose if it differs, or a comment. Unless noted, calls follow the shape of the dose curve; as a rule, active = well fitted curve in the direction sought with a large enough effect; inconclusive = small, poorly fitted or top-dose-only effect, or another doubt; inactive = no such curve, though single readings can be large; an effect the other way counts as inactive or inconclusive. Potency is read from the fitted curve at half-maximal effect.

SMILES	SARS PLpro yeast	Pf growth 96h	AmpC detergent	AmpC no deterg	Sm TGR block	Pf growth 48h
Cc1ccc(NC(=O)N2CCC(c3nc4c(nnn4Cc4cccc(Cl)c4)c(=O)[nH]3)CC2)cc1	0.4%	0.0294µM*	-2.7%	18.4%	-0.3%	13.1µM*
COc1cccc(Nc2nnc(SCC(=O)N(CC(C)C)CC(C)C)s2)c1	-5.2%	1.31µM*	4.4%	2.4%	2.8%	?
CN(C(=O)c1ccc(C#N)cc1)c1nnc(-c2cnccn2)s1	-0.1%	92.1%	?	2.1%	4.4%	0.2%
CCOc1ccccc1NC(=O)C(OC(=O)c1ccc(CC)cc1)c1ccccc1 (stereo not drawn)	-28.7%	?	-3.2%	32.3%	-4.4%	?
CCOC(=O)CNC(=O)C1c2ccccc2Oc2ccccc21	6.5%	?	-23.0%	-11.8%	-5.5%	37.5%
O=C1NN=C(CSc2n[nH]c(=S)s2)CS1	0.8%	33.5%	-2.7%	-13.0%	39.8µM*	-12.4%
Cc1ccc(C2Oc3ccccc3C3=C2C(c2cccs2)n2ncnc2N3)cc1 (stereo not drawn)	7.7%	?	?	-20.1%	-6.8%	11.7µM*
Cc1ccc(NC2c3ncccc3C(=O)N2C2CCCCC2)cc1C (stereo not drawn)	-3.0%	33.1%	-16.0%	51.0%	-6.9%	10.4µM*
O=C(N/N=C/c1cccc2ccccc12)c1ccncc1	-0.1%	?	?	-12.1%	7.8%	38.6%
O=C(c1ccccc1)c1ccc(OCC(O)CNCc2cccc(Cl)c2)cc1 (stereo not drawn)	0.3%	-26.8%	-7.2%	32.3%	-10.7%	-26.9%
CCCNC(=O)Nc1cc(C(=O)NCc2cccc(OCC)c2)ccc1N1CCCC1	nt	nt	-0.9%	nt	-1.4%	nt
CSc1nc(-c2ccco2)nn1C(=O)c1ccco1	-7.1%	-8.9%	-8.8%	-21.3%	?	-0.1%
O=C(c1cccc(NS(=O)(=O)c2ccc(F)c(F)c2)c1)N1CCN(C(c2ccccc2)c2ccccc2)CC1	-17.9%	?	-6.9%	-33.3%	-6.9%	13.1µM*
Cc1ccc(C)c(-n2c(CNC(=O)c3ccco3)nnc2SCC(=O)Nc2nnc(C)s2)c1	-2.9%	26.1%	-6.4%	0.2%	-24.1%	nt
O=C(NCc1ccco1)c1ccc([N+](=O)[O-])o1	2.4%	?	-4.3%	-16.8%	28.2µM*	?
CCCC[C@@H]1C[C@H]1[C@@H](NC(=O)c1ccco1)c1ccc(Cl)cc1	-55.9%	?	-14.6%	-20.1%	-12.1%	?
CCOC(=O)c1c(-c2ccc(C)o2)csc1NC(=O)CN(C)CC(=O)Nc1ccc(C)cc1	-10.7%	?	-13.7%	11.1%	?	nt
C/C(=N\NC(=S)NC(C)C)c1ccco1	1.0%	?	-8.2%	-15.1%	3.98µM*	?
Cc1ccsc1-c1nc(CN2CCN(C)C(=O)[C@@H]2C)c(C)o1	-1.0%	i	-1.9%	17.5%	31.6µM*	-17.8%
COc1ccc(CN2CC(=O)N(c3ccc(C)cc3)C2=S)cc1OC	22.4%	0.0%	5.1%	12.7%	-1.0%	?
CCOc1ccc(CN2C(=O)c3ccccc3Sc3ccc(C(=O)NCc4ccc5c(c4)OCO5)cc32)cc1	nt	nt	5.8%	nt	-0.1%	nt
CCOc1ccccc1C(=O)NC1CC2CCCC(C1)N2C1CC1 (stereo not drawn)	9.2%	-18.3%	-12.2%	2.5%	0.0%	?
CCOc1ccccc1-n1c(SCC(N)=O)nnc1-c1cccnc1	3.0%	11.7µM*	-5.4%	-13.8%	11.9%	-6.1%
O=C1[C@@H]2Cc3c([nH]c4ccccc34)C(c3cccc(Br)c3)N2C(=O)CN1C1CCN(Cc2ccccc2)CC1 (stereo partly drawn)	1.6%	?	-0.3%	53.3%	-7.2%	1.47µM*
CCN1CCN(c2ccc(NC(=O)c3cccc(OCc4ccccc4)c3)cc2)CC1	10.8%	-101.8%	-0.4%	3.1%	0.4%	nt
SMILES	SARS PLpro yeast	Pf growth 96h	AmpC detergent	AmpC no deterg	Sm TGR block	Pf growth 48h
CCCCOc1ccc(S(=O)(=O)Nc2cccnc2)cc1	-29.0%	2.33µM*	0.3%	-35.4%	-14.5%	0.0%
CCOC(=O)N/N=C/c1cc(C)n(-c2cccc3ccccc23)c1C	-2.5%	9.28µM*	-0.9%	-8.1%	-2.1%	11.7µM*
CCn1nnnc1NCc1cccn1C	0.3%	nt	?	-19.3%	50.1µM*	6.7%
CCN(C(=O)c1nn(C)c2c1CSc1ccccc1-2)c1cccc(C)c1	nt	nt	21.0%	nt	9.1%	nt
CCC(NC(=S)NCc1ccc(F)cc1)c1ccc(C(C)C)cc1 (stereo not drawn)	1.3%	?	-2.3%	-39.3%	12.2%	10.4µM*
CN(C)c1nc(NCc2ccccc2)nc(SCC(=O)Nc2ccc(Cl)c(Cl)c2)n1	-6.3%	11.7µM*	-4.5%	-18.4%	3.0%	10.4µM*
CCc1nc(Nc2ccccc2)c2nnn(Cc3ccccc3)c2n1	-2.7%	10.4µM*	-0.2%	-29.0%	-1.2%	37.2%
COc1ccccc1NC(=O)CN(C)S(=O)(=O)c1cc(C)ccc1OC	-7.8%	-24.0%	?	-3.0%	11.5%	nt
COc1ccccc1N(CN1CCCC1=O)C(=O)c1c(F)cccc1Cl	8.7%	15.8%	-4.1%	16.2%	-8.5%	?
CN(C)CCCN(C(=O)c1ccc2ccccc2c1)c1nc2cc3c(cc2s1)OCO3	-3.2%	10.4µM*	2.9%	58.7%	-0.8%	?
Cc1cc(C)cc(NC(=O)C2CCCN(c3nc(C)cc(C)n3)C2)c1 (stereo not drawn)	1.4%	nt	2.3%	-11.5%	77.9%[11.4 µM]	nt
S=C(NCCc1ccccc1)N1CCN(C23CC4CC(CC(C4)C2)C3)CC1	-3.2%	88.6%	4.4%	-6.5%	10.6%	9.28µM*
O=C(Cc1cccc(NC(=O)C2CCN(C(=O)CCc3ccccc3)CC2)c1)Nc1cccc(C(=O)N2CCCC2)c1	-6.7%	?	-9.2%	108.3%	-9.8%	11.7µM*
NC(=O)c1ccc2nc(NC(=O)c3ccc(N)cc3)sc2c1	3.3%	11.7µM*	1.2%	-20.2%	-4.8%	80.6%
